BaF3 parental – reduces parental Ba/F3 cell viability, JAK2V617F counter-screen; inhibition, % at 5.6 µM; CellTiter-Glo ATP luminescence; 1.1% of 220,000 active;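 active means inhibition above a per-campaign cutoff, the mean inhibition of all tested compounds plus 3 SD, cut at about 27% in these data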;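 further: 0% = DMSO wells and 100% = JAK Inhibitor I control wells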
KLF5 inh – suppresses KLF5 promoter-driven expression | DLD-1 KLF5 promoter-luciferase reporter, luminescence | inhibition, % at 5 µM | 0.23% of 290,000 active | AID 1700;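 active means inhibition above a per-plate limit of that plate's mean compound inhibition plus 3 SD, cut at about 60% in these data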;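 further: 0% = DMSO wells and 100% = LY294002 at 200 µM; higher means less KLF5 promoter-driven luciferase light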
APP 5UTR inh – APP translation inhibition | SH-SY5Y APP 5'UTR-luciferase reporter, luminescence | inhibition, % at 2 µM | 0.82% of 190,000 active;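 active means inhibition above a set limit, derived from the sample mean plus 3 SD, cut at about 45% in these data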
aSyn UTR inh – 5' untranslated region of α-synuclein, MLPCN primary screen; alpha-synuclein 5'UTR reporter, inhibitor activity; 0.82% of 300,000 active; inhibition, % (tested at 7.5 µM); in the data active means inhibition above about 60%;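 further: H4 neuroglioblastoma cells stably carrying SNCA 5'UTR luciferase fusion; 0% = DMSO wells and 100% = positive control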
Ba/F3 V617F tox – lowers viability of Ba/F3 cells expressing EpoR and JAK2V617F | ATP luminescence | inhibition, % at 5.6 µM | 1.1% of 220,000 active;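 active means inhibition above the campaign mean plus 3 SD over all tested compounds, cut at about 24% in these data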;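 further: cytokine-independent growth of Ba/F3 cells driven by EpoR plus mutant JAK2; 0% = DMSO-treated cells and 100% = JAK inhibitor I control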
IEC-6 cytotox – kills IEC-6 intestinal cells in KLF5 counter-screen. IEC-6 cytotoxicity, luminescence viability. inhibition, % at 5 µM. 0.78% of 290,000 active;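 further: 0% = plate median of test compound wells and 100% = cytotoxic reference compound wells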
IEC-6 tox confirm – IEC-6 cytotoxicity, confirmation assay. inhibition, % at 5 µM. AID 1907. shares compounds with IEC-6 cytotox. IEC-6 rat intestinal epithelial viability, luminescence. 63% of 1,900 active;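 further: 0% = vehicle and 100% = reference cytotoxic drug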
Starred values were filed as active, the others as inactive; . = no result shown. Only some compounds are listed: those with a hit (about 2.2% of all), similar ones and a draw of the others. Unless noted, no stated cut-off is given here; in the data, active means inhibition above about 22%; inactive means the rest.

SMILES	BaF3 parental	KLF5 inh	APP 5UTR inh	aSyn UTR inh	Ba/F3 V617F tox	IEC-6 cytotox	IEC-6 tox confirm
COc1cccc(C(C(=O)NC2CCCC2)N(C(=O)c2csnn2)C2CC2)c1 (stereo not given)	.	-2.2	.	0.1	.	0.5	.
COc1ccc(Cl)cc1NC(=O)CCNC(=O)Cn1ccc2ccccc2c1=O	.	-14.9	.	13.4	.	-0.5	.
COc1ccc(Nc2nc(-c3sc(C)nc3C)cs2)c(OC)c1	.	12.1	.	-123.6	.	59.9*	40.1*
COc1ccccc1CN1CCNC(=O)C1CC(=O)NCCOc1cccnc1 (stereo not given)	0.8	-22.6	-11.8	5.4	-4.0	-7.9	.
COc1ccc(CCNC(=O)Cn2c(=O)[nH]c3ccsc3c2=O)cc1OC	5.7	-21.6	6.0	-0.4	-2.2	-9.6	.
c1ccc(-c2nnc(NC3=NCCC3)o2)cc1	7.0	-91.7	-122.0	-7.1	6.4	-1.2	.
COC(C[C@@H]1O[C@@H]1C(=O)COCc1ccccc1)OC	.	.	.	-5.5	.	.	.
C=CCOc1c(Cl)cc(CNc2ccc(C)c(Cl)c2)cc1OC	77.1*	50.0	91.1*	84.6*	77.0*	50.2*	50.5*
COC(=O)CC1COc2ccccc2N1S(=O)(=O)c1ccc(OC)cc1 (stereo not given)	.	32.1	.	-22.6	.	31.2*	0.1
CCCCn1c(SCc2c(C)noc2C)nc2cc(S(N)(=O)=O)ccc21	62.3*	-24.8	-10.8	-40.3	68.2*	30.3*	7.3
CCCCCCCC[n+]1cccc(C(=O)N(CC)CC)c1	6.3	1.7	-13.1	10.8	2.7	2.0	.
COC(=O)C1CCN(Cc2ccc(OCCCN3CCN(c4ccc([N+](=O)[O-])cc4)CC3)cc2)CC1	2.0	-2.8	-4.6	-15.5	-0.4	-4.0	.
OC(COCc1ccco1)CN1CCN(C(c2ccccc2)c2ccccc2)CC1 (stereo not given)	4.1	-31.0	-16.7	3.3	2.5	6.8	.
CCOc1ccc(-c2[nH]ncc2-c2ccc(OC)c(OC)c2)c(O)c1	58.6*	46.9	69.7*	.	53.2*	41.4*	50.3*
COc1ccc(-n2c(=S)[nH]c3cc(C(=O)Nc4ccc(F)cc4)ccc3c2=O)c(OC)c1	.	50.2	.	-141.9	.	31.6*	17.7
COc1ccc2[nH]c3c(N4CCc5ccccc5C4)ncnc3c2c1	78.0*	40.2	.	43.3	75.7*	77.2*	65.9*
Cc1cc(N/N=C/c2ccc(O)cc2O)nc(-n2nc(C)cc2C)n1	3.9	35.8	53.4*	71.8*	-3.1	79.0*	46.7*
Cc1ccc(CNC(=O)Nc2ccccc2)c(C)c1	.	-86.2	.	-153.4	.	4.3	.
COc1ccc(-c2nc(C(N)=O)c3[nH]c(=O)n(-c4cccc(Cl)c4)c3n2)cc1OC	10.7	-19.0	-1.5	16.5	0.5	2.4	.
Oc1ccc(CCNc2ncnc3ccc(Cl)cc23)cc1	.	42.3	.	-13.7	.	22.6*	10.3
Cc1cc(NC(=O)c2ccc([N+](=O)[O-])o2)ccc1NC(=O)c1ccco1	78.3*	9.8	79.0*	-110.4	83.0*	86.7*	25.3*
Cc1csc2ncnc(NC3CCN(Cc4ccccc4)CC3)c12	60.7*	-25.6	.	-19.6	54.9*	22.9*	14.1
CC(=O)Oc1ccc(C(=O)O)cc1OC(C)=O	-2.4	5.1	4.1	17.9	-3.5	-4.7	.
Cc1ccccc1C(=O)N1CCN(c2ccc(NC(=O)c3ccc([N+](=O)[O-])o3)cc2)CC1	.	48.6	.	-167.8	.	97.9*	34.7*
COc1ccccc1CNS(=O)(=O)c1ccc(-c2cc(C)no2)cc1	.	53.1	.	80.0*	.	78.9*	53.3*
SMILES	BaF3 parental	KLF5 inh	APP 5UTR inh	aSyn UTR inh	Ba/F3 V617F tox	IEC-6 cytotox	IEC-6 tox confirm
CC1CC2(C)Oc3ccccc3CC2C(C)C1CNCCCN(C)C (stereo not given)	104.4*	4.0	1.4	105.5*	101.5*	34.1*	100.3*
Oc1ccccc1C1Nc2cccc3cccc(c23)N1	0.1	-18.7	-10.5	2.4	-3.9	3.9	.
COc1ccc(CN2CCNC(=O)C2CC(=O)NCC(C)(C)N2CCOCC2)cc1C (stereo not given)	.	-17.4	.	24.8	.	-2.4	.
C=C(C)COc1ccc(-c2[nH]ncc2-c2ccccc2OC)c(O)c1	1.9	-7.2	-6.8	-33.7	-2.3	0.0	.
O=C(Nc1ccc(N2CCN(C(=O)c3ccccc3)CC2)cc1)c1ccc([N+](=O)[O-])o1	76.8*	22.6	94.3*	-18.8	99.0*	85.0*	34.9*
CN1CCc2c(sc(NC(=O)c3ccc4ccccc4c3)c2C(N)=O)C1	.	-89.6	.	-108.2	.	49.8*	26.3*
CC(C)(C)c1ccc(Cn2c(=O)cnc3ccccc32)cc1	.	18.6	.	-37.3	.	24.3*	8.0
O=C(O)c1ccc(CSc2nnnn2-c2ccc(F)cc2)cc1	.	-22.9	.	10.9	.	-1.7	.
COc1cc(/C=C/c2ccc3cccc(O)c3n2)cc(OC)c1OC	.	-0.2	.	-23.7	.	30.4*	3.8
O=C(c1ccc(Cl)c([N+](=O)[O-])c1)N1CCCc2ccccc21	.	-43.4	.	-10.7	.	-6.1	.
NNC(=O)c1[nH]c(-c2ccccc2)cc1-c1ccccc1	.	-40.2	.	17.5	.	27.7*	-2.6
COc1nn(-c2ccccc2)c(=O)c(Cl)c1Cl	.	-6.6	.	-347.4	.	100.2*	23.1*
Cn1c(O)c(N=NC(=O)c2cc(-c3cccs3)nc3ccccc23)c2ccccc21	4.6	11.1	2.4	13.0	-1.3	-4.0	.
Cc1cnc(C(=O)Nc2cccc3cccnc23)cn1	33.5*	-0.8	73.7*	-24.9	89.6*	91.4*	18.1
Cc1ccc(Nc2nc(-c3sc(C)nc3C)cs2)cc1	.	37.3	.	6.3	.	75.0*	52.4*
Cc1cccc(C(=O)N[C@H](C(=O)Nc2nc3ccccc3[nH]2)C(C)C)c1	27.4*	16.7	61.9*	96.1*	77.0*	73.7*	55.6*
O=C(c1ccc(Br)cc1)C(CN1CCOCC1)c1ccccc1 (stereo not given)	.	-32.2	.	-152.2	.	26.3*	7.8
O=C(CSc1cccc[n+]1[O-])c1cc(Cl)ccc1Cl	8.6	-21.9	26.7	-87.4	0.8	27.5*	-13.1
C=CCOc1c(Cl)cc(CNc2ccc(N(C)C)cc2)cc1OC	3.4	-5.2	-66.7	-16.7	-4.5	-7.5	.
CCCOc1ccc(CNC(=O)c2ccc3nc(N4CCOCC4)sc3c2)cc1	.	-11.2	.	-6.0	.	3.5	.
FC(F)(F)c1cccc(-c2nc3nc(Cl)c(Cl)nc3[nH]2)c1	3.2	-46.5	.	13.2	3.7	30.6*	39.2*
COc1ccc(C(=O)CC(=O)c2ccc(F)cc2)cc1	.	.	.	-165.4	.	.	.
Cc1cccc(NS(=O)(=O)c2ccc(-c3cnc(C4CC4)o3)cc2)c1C	.	37.8	.	99.7*	.	87.9*	58.3*
CCOC(=O)Nc1ccc2c(c1)N(C(=O)CCN(CC)CC)c1ccccc1S2=O (stereo not given)	.	-1.9	.	-20.2	.	22.6*	12.6
COc1ccccc1N1CCN(S(=O)(=O)CCNC(=O)C2CCCC2)CC1	.	.	.	0.5	.	.	.
